High-throughput results deposited in PubChem BioAssay by National Center for Advancing Translational Sciences (NCATS).
HEK293 tox: cytotoxic compounds in HEK 293 cells; AID 1345083; HEK 293 viability, ATP luminescence (CellTiter-Glo), 48-72 h; hit rate 6.6% among 94,000; Potency, µM (series often up to 115 µM), usual class: inhibitors; note: nearly all actives have a fitted effect of over 60% in size
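HEK 293 cells seeded at 250 cells/well were exposed to compound for 48 or 72 hr at 37 degree Celsius. Viability taken as ATP content by CellTiter-Glo luminescence.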
3T3 cytotox: cytotoxic compounds in NIH 3T3 cells | NIH 3T3 viability, CellTiter-Glo ATP luminescence, 48-72 h | Potency, µM (series often up to 96.7 µM), most hits filed as inhibitors | hit rate 4.3% among 94,000 | AID 1345082; note: nearly all actives have a fitted effect of over 55% in size
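ATP-dependent luminescence (CellTiter-Glo) served as the viability signal for NIH 3T3 cells treated with compound for 48 or 72 hr at 37 °C.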
FLuc inh: Photinus pyralis luciferase inhibition; P08659; purified P. pyralis luciferase, luminescence, biochemical; Potency, µM (highest dose often 115 µM), most hits filed as inhibitors; hit rate 2.5% among 76,000; AID 1347043; note: nearly all actives have a fitted effect of over 65% in size
Target sequence (P08659 whole entry, looked up): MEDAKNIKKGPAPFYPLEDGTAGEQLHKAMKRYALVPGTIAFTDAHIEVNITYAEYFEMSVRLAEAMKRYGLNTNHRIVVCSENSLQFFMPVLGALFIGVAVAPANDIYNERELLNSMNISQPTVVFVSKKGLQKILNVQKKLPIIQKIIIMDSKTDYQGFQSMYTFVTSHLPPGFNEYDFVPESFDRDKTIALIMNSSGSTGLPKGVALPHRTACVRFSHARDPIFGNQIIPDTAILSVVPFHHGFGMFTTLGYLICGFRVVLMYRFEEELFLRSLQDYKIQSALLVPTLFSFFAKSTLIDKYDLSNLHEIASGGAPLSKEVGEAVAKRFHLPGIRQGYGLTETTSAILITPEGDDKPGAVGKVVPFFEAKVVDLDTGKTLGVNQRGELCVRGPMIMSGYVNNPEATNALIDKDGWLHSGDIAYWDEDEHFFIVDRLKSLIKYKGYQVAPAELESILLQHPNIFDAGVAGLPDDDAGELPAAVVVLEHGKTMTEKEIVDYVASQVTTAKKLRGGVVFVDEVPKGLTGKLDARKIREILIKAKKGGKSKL
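Cell-free enzyme assay, 10nM P. pyralis luciferase, luciferin and ATP each at 10uM. Inhibition profiled over a 6-point titration, read as luminescence.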
NPR1 antag: blocks ANP-stimulated signaling of human Npr1 receptor; HEK293 hNpr1 GloSensor cGMP, ANP-stimulated luminescence; Potency, µM (series often up to 46.3 µM), hits mostly inhibitors; hit rate 1.6% among 76,000; P16066; calls by dose curve; note: nearly all actives have a fitted effect of over 60% in size
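Compound pre-incubated 30 min at room temperature on GloSensor-loaded HEK293 cells stably carrying hNpr1 and the pGS-40F cGMP biosensor. Stimulation uses hNppA at 0.1 nM final; luminescence is taken at baseline and 20 min post-agonist.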
Each line names hits and unclear results; the compound was inactive in the other large screens. Compounds with a hit are over-represented: about 11% of the library has one in this group of screens. Unless noted, calls come from the whole dose curve; as a rule, active = well fitted curve in the direction sought with a large enough effect; inconclusive = small, poorly fitted or top-dose-only effect, or another doubt; inactive = no such curve, though single readings can be large; an effect the other way counts as inactive or inconclusive.

O=C(NCC(F)F)C1CCCN(Cc2cccc(-c3cccs3)c2)C1 (centres undefined)	HEK293 tox 89µM, 3T3 cytotox inconclusive (no result: FLuc inh, NPR1 antag)
O=C(C[C@@H]1CCNC[C@@H]1Cc1cc(CC2CCCCC2)on1)NCc1ccco1	HEK293 tox 45µM, 3T3 cytotox 100µM, NPR1 antag inconclusive
O=C(NC1CCN(c2cc(-c3ccc(F)cc3)[nH]n2)C1)c1cccc(OC(F)(F)F)c1 (centres undefined)	HEK293 tox 40µM, 3T3 cytotox inconclusive
O=C(NCc1ccc(F)cc1F)C1CCCCN1Cc1ccc(-c2ccsc2)cc1 (centres undefined)	HEK293 tox 28.2µM, 3T3 cytotox inconclusive (no result: FLuc inh, NPR1 antag)
COc1ccc(-c2ccc3ncc(Nc4ccncc4)n3n2)cc1OC	HEK293 tox 79µM, 3T3 cytotox 35µM
O=C(NC1CCCCCC1)C1CCc2nnc(C3CCN([S+](=O)([O-])c4ccccc4Cl)CC3)n21 (centres undefined)	3T3 cytotox inconclusive (no result: FLuc inh, NPR1 antag)
O=c1cc(N2CCOCC2)oc2c(-c3cncnc3)nccc12	3T3 cytotox inconclusive
COc1cccc(CNC(=O)CNC(=O)c2cccc(-c3ccc(C(F)(F)F)cc3)c2)c1	HEK293 tox 22.4µM, 3T3 cytotox inconclusive (no result: FLuc inh, NPR1 antag)
COc1ccccc1Nc1ccnc(N2CCC(NC(=O)c3ccc(Cl)cc3)CC2)n1	HEK293 tox 35µM, 3T3 cytotox 32µM (no result: FLuc inh, NPR1 antag)
Cc1noc2c(Nc3ccc(N4CCOCC4)cc3)cc(-c3cccs3)nc12	HEK293 tox inconclusive, 3T3 cytotox inconclusive
O=C(c1cccc(OC(F)(F)F)c1)N1CCN(c2cc(-c3cccs3)[nH]n2)CC1	HEK293 tox inconclusive, 3T3 cytotox inconclusive
CN(C)CCNC(=O)c1cc(-c2ccccc2F)cc2c1OCCN2Cc1cccnc1	HEK293 tox 63µM, 3T3 cytotox 40µM
O=C(NC1CC1)c1ccccc1OC1CN(Cc2ccc(C(F)(F)F)cc2)C1	HEK293 tox 89.1µM, 3T3 cytotox inconclusive
O=C(c1cc(Cl)ccc1F)N1CCCN(c2cc(-c3ccccc3)[nH]n2)CC1	HEK293 tox inconclusive
CNC(=O)[C@@H]1C[C@H](Oc2cccnc2)CN1C(=O)c1noc(C)c1Cc1c(C)noc1C	none (no result: FLuc inh, NPR1 antag)
Cc1ccccc1-c1nccn2c(C3CN(Cc4ccccc4O)C3)ncc12	HEK293 tox 89.1µM, 3T3 cytotox 100µM
O=C(NCc1ccccn1)c1cccc(OC2CCN(c3cnccn3)CC2)c1	HEK293 tox 45µM, 3T3 cytotox inconclusive, NPR1 antag inconclusive
CN1C[C@@H]2CCCN3CCC[C@@H]([C@H]23)[C@H]1CCCC(=O)NCc1ccccc1	none
COc1cccc(CC(=O)N2CCC3(CC2)CC(Cc2nc(-c4ccncc4)no2)CCO3)c1 (centres undefined)	HEK293 tox 39.8µM, 3T3 cytotox inconclusive, NPR1 antag inconclusive
COc1cccc([S+](=O)([O-])NC[C@@H]2CC[C@H]3C[C@@H]2C3(C)C)c1	HEK293 tox 100µM, 3T3 cytotox inconclusive
COc1ccc(Nc2ccc3ncn(-c4ccccc4)c(=O)c3n2)cn1	HEK293 tox 100µM, 3T3 cytotox 100µM
COc1cc(F)ccc1-c1cc(-c2c(C)noc2C)cc2c1C(=O)N(C)C2=O	HEK293 tox inconclusive, 3T3 cytotox inconclusive
O=C(c1cccc(C(F)(F)F)c1)N1CCC(c2n[nH]c(=O)n2Cc2ccc(F)cc2)CC1	3T3 cytotox inconclusive
CCN1c2cc(C(=O)N3CCN(c4ccccc4F)CC3)ccc2C(=O)N2CCCCC21 (centres undefined)	HEK293 tox inconclusive
CCOc1ccc(C(=O)N2CCC[C@H]2c2nc(-c3ccc(OC)cc3)no2)cc1OCC	none
CNC(=O)c1cccc(-c2ccccc2COc2ccc(CCOC)cc2)n1	HEK293 tox inconclusive, FLuc inh 10µM
CN1C[C@@H](NS(=O)(=O)c2ccccc2)C[C@H]1c1nc(-c2ccc(F)cc2)no1	HEK293 tox 100µM, 3T3 cytotox inconclusive, FLuc inh inconclusive
Cc1nnc2ccc(N3CCC(NC(=O)c4cccc(Cl)c4)C3)nn12 (centres undefined)	3T3 cytotox inconclusive (no result: FLuc inh, NPR1 antag)
Cc1noc(-c2ccc(OC3CN(C(=O)CC4CCCC4)C3)cc2)n1	HEK293 tox 32µM, 3T3 cytotox inconclusive, NPR1 antag inconclusive
Cc1ccc(C(=O)N2CCC(n3cc(-c4nc(-c5ccccc5)no4)nn3)CC2)s1	HEK293 tox 44.7µM, 3T3 cytotox inconclusive, NPR1 antag inconclusive
COc1ccccc1NC(=O)C1CN(C2CCCC2)C(=O)N1 (centres undefined)	none (no result: FLuc inh, NPR1 antag)
Cc1nc(C2CC(O)C2)cc(N2CCN(C(=O)c3cccs3)CC2)n1 (centres undefined)	none
